This is part of a sample that, as a whole, favours compounds with a hit. Of some 83,000 tested, about 20% had one in any assay.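 For each line, cells grew in 96-well plates with the test compound present at a single concentration for 48 hours.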 The source made the active and inactive calls. The calls were made as follows: active = growth percent below 10; inactive = the rest.
Tests used:
Experiment in all cases: NCI-60 one-dose screen, 48 h (100 = growth as untreated, 0 = no growth, -100 = all killed)
Details in all cases: 10 µM unless noted
[1] = system: HCT-15 colon
[2] = system: HT29 colon
[3] = system: SNB-75 CNS
[4] = system: SNB-19 CNS
[5] = system: U251 CNS
[6] = system: PC-3 prostate
[7] = system: SK-MEL-5 melanoma
[8] = system: LOX IMVI melanoma
[9] = system: SK-MEL-28 melanoma
[10] = system: UACC-62 melanoma

Structure (SMILES)	growth [1]	growth [2]	growth [3]	growth [4]	growth [5]	growth [6]	growth [7]	growth [8]	growth [9]	growth [10]
COC(=O)c1c2c(n3ccccc13)C(=O)c1ccccc1C2=O	51.4% (inactive)	55.3% (inactive)	113% (inactive)	62.5% (inactive)	61.6% (inactive)	47.2% (inactive)	18.1% (inactive)	49.3% (inactive)	106% (inactive)	–
CCN1CCN(CC(=O)Nc2nc3ccc(NCc4ccc(F)cc4)cc3s2)CC1	67.3% (inactive)	77.4% (inactive)	90.8% (inactive)	99.2% (inactive)	81.9% (inactive)	78.9% (inactive)	90.8% (inactive)	78.6% (inactive)	102% (inactive)	–
CCOC(=O)c1cc(C(=O)c2cc(OC)c(OC)c(OC)c2)n2ccccc12	29% (inactive)	1.16% (active)	32.9% (inactive)	43.4% (inactive)	21.6% (inactive)	22.1% (inactive)	37.7% (inactive)	47% (inactive)	72.3% (inactive)	–
O=C(CCCCCCN1CC(=O)N2[C@H](c3ccc(Br)cc3)c3[nH]c4ccccc4c3C[C@@H]2C1=O)NO	103% (inactive)	53% (inactive)	31.9% (inactive)	57.1% (inactive)	42.6% (inactive)	39.1% (inactive)	26% (inactive)	12.3% (inactive)	33.9% (inactive)	–
C/C(=N\O)[C@@H]1CC[C@]2(CO)CC[C@]3(C)[C@H](CC[C@@H]4[C@@]5(C)CCCNC(C)(C)[C@@H]5CC[C@]43C)[C@@H]12	83.6% (inactive)	24.5% (inactive)	68.9% (inactive)	89.4% (inactive)	61.4% (inactive)	60.6% (inactive)	84.1% (inactive)	77.6% (inactive)	93.2% (inactive)	–
O=S1(=O)C=C(c2ccccc2)C(c2ccccc2)=C1	-6.66% (active)	-34.3% (active)	50% (inactive)	76.6% (inactive)	14.8% (inactive)	39.6% (inactive)	27.4% (inactive)	-69.4% (active)	17.9% (inactive)	–
COc1ccc(NC(=O)Nc2ccc(OCCCCCC(=O)NO)cc2)cc1	117% (inactive)	88.8% (inactive)	93.2% (inactive)	102% (inactive)	101% (inactive)	97.8% (inactive)	104% (inactive)	96.4% (inactive)	103% (inactive)	–
O=C(CN1CCN(c2cc3c(cc2F)c(=O)c(C(=O)O)cn3C2CC2)CC1)N/N=C/c1ccco1	102% (inactive)	104% (inactive)	87.9% (inactive)	99.7% (inactive)	96.7% (inactive)	93.5% (inactive)	94.5% (inactive)	90.8% (inactive)	97.9% (inactive)	–
C=C(CNCCc1ccc(O)cc1)[C@@H]1CC[C@]2(CO)CC[C@]3(C)[C@H](CC[C@@H]4[C@@]5(C)CCC(=O)C(C)(C)[C@@H]5CC[C@]43C)[C@@H]12	6.17% (active)	-42.5% (active)	91.2% (inactive)	49% (inactive)	-63.9% (active)	14.6% (inactive)	-4.88% (active)	-89.7% (active)	-10.8% (active)	–
CCN1C(=O)N(CC)C2C1NN=c1s/c(=C\c3cnc(C)n3C)c(=O)n12 (configuration not stated)	27.7% (inactive)	0.594% (active)	-24.7% (active)	25.6% (inactive)	7.74% (active)	17.5% (inactive)	17.9% (inactive)	–	42.7% (inactive)	31.2% (inactive)
COc1ccc(Nc2ncccc2/C=C/C(=O)c2cc(OC)c(OC)c(OC)c2)cc1	-57.2% (active)	-66.8% (active)	21.4% (inactive)	33.4% (inactive)	-95.8% (active)	-15.1% (active)	-25.8% (active)	-63.6% (active)	-77% (active)	–
Cc1ccc(Cl)cc1NC(=O)c1sc2nc3c(cc2c1N)C(=O)CCC3	45.9% (inactive)	28.8% (inactive)	48% (inactive)	68.1% (inactive)	59.1% (inactive)	55.8% (inactive)	27% (inactive)	68.1% (inactive)	67% (inactive)	–
C=CCC(CCCC)(C(=O)OCC)C(=O)OCC	96% (inactive)	102% (inactive)	77.2% (inactive)	99% (inactive)	102% (inactive)	94.8% (inactive)	113% (inactive)	99.7% (inactive)	115% (inactive)	–
CCOC(=O)c1c(C)nc2c(c1N)/C(=C/c1ccc(OC)cc1)C(=O)N2Cc1ccccc1	41% (inactive)	34% (inactive)	73.3% (inactive)	77.7% (inactive)	50.7% (inactive)	58.4% (inactive)	61.8% (inactive)	55.6% (inactive)	78.5% (inactive)	–
Cc1ccc(-c2nc(-c3cn(C)c4ncccc34)cs2)cc1	-18% [100 µM] (active)	-68.1% [100 µM] (active)	-40.2% [100 µM] (active)	-21.1% [100 µM] (active)	-7.83% [100 µM] (active)	-20.6% [100 µM] (active)	-84.9% [100 µM] (active)	–	-19.7% [100 µM] (active)	-50.3% [100 µM] (active)
CC[N+]1(CC)CC[N+]2(CCCC(C)CC2)CC1 (configuration not stated)	104% (inactive)	99.7% (inactive)	115% (inactive)	102% (inactive)	111% (inactive)	96.6% (inactive)	104% (inactive)	105% (inactive)	104% (inactive)	–
COc1cc(OC)c2sc(-c3ccc(-n4cncc4-c4cc(OC)c(OC)c(OC)c4)cc3)nc2c1	41.3% (inactive)	44.5% (inactive)	82.9% (inactive)	49.7% (inactive)	43.1% (inactive)	34.4% (inactive)	20.9% (inactive)	57.7% (inactive)	73% (inactive)	–
CN1CCN(Cc2ccc(NC(=O)c3cncc(C#Cc4cnc5ccc(Cl)nn45)c3)cc2C(F)(F)F)CC1	0.05% (active)	2.68% (active)	-52.4% (active)	6.75% (active)	4.22% (active)	-18.6% (active)	-58.7% (active)	-44.3% (active)	-8.84% (active)	–
COc1cc(/C=N/Nc2ccc(Br)cc2)cc(OC)c1OC	18.9% (inactive)	29.2% (inactive)	87.5% (inactive)	91.6% (inactive)	65.5% (inactive)	60.9% (inactive)	85% (inactive)	13.5% (inactive)	82.1% (inactive)	–
COc1cccc(/C=N/NC(=O)c2ccccc2N2CCCC2)c1O	19.4% (inactive)	69.3% (inactive)	67.4% (inactive)	65.8% (inactive)	46.7% (inactive)	72% (inactive)	58.4% (inactive)	25.4% (inactive)	72.1% (inactive)	–
COc1cccc(CNc2c3ccccc3nc3ccccc23)c1	24.4% (inactive)	18.7% (inactive)	56.9% (inactive)	36% (inactive)	38.7% (inactive)	38.9% (inactive)	57.6% (inactive)	19.8% (inactive)	81.2% (inactive)	–
Cc1nc2cc(O)c(O)cc2cc1Oc1ccc(NC(=O)Nc2ccc(Cl)c(Cl)c2)cc1	37.2% (inactive)	48% (inactive)	–	49% (inactive)	41.4% (inactive)	39.3% (inactive)	-42.2% (active)	0.463% (active)	79.1% (inactive)	84.5% (inactive)
Cc1ccc(C(=O)c2ccc(CC(=O)N=Nc3c(O)[nH]c4ccc(Br)cc34)n2C)cc1	96.7% (inactive)	105% (inactive)	84% (inactive)	89% (inactive)	92.6% (inactive)	89.3% (inactive)	95.9% (inactive)	–	102% (inactive)	–
CCCCNC(=O)c1cc([N+](=O)[O-])cc(C2CCCCC2)c1O	42.7% (inactive)	69.7% (inactive)	58.6% (inactive)	40.3% (inactive)	24.1% (inactive)	27.1% (inactive)	-12.6% (active)	–	34.3% (inactive)	–
O=c1c2c3c(sc2n2c(-c4cc(-c5ccccc5)no4)nnc2n1Cc1ccccc1)CCCC3	96.9% (inactive)	108% (inactive)	76.2% (inactive)	55.7% (inactive)	94.3% (inactive)	71.8% (inactive)	105% (inactive)	–	127% (inactive)	–
CCOC(=O)CC1CSC(Nc2ccccc2)=N1 (configuration not stated)	107% (inactive)	96.8% (inactive)	–	104% (inactive)	99.5% (inactive)	99.9% (inactive)	103% (inactive)	–	115% (inactive)	99.7% (inactive)
CCN(CC)CCCN1C(=O)c2c(c(C)c3c(oc4ccc(OC)cc43)c2C)C1=O	94.9% (inactive)	90.9% (inactive)	–	94.4% (inactive)	96.4% (inactive)	97.4% (inactive)	75.1% (inactive)	96.9% (inactive)	94.1% (inactive)	102% (inactive)
CCCCCN(CCCCC)CC(O)c1cc(C)c2ccc3cc(C(C)C)ccc3c2c1 (configuration not stated)	-86.3% (active)	-43.9% (active)	–	7.47% (active)	-87.4% (active)	53.3% (inactive)	79.1% (inactive)	-93.9% (active)	88.1% (inactive)	91.3% (inactive)
CSc1nc(C)c([N+](=O)[O-])c(N)n1	107% (inactive)	85.4% (inactive)	–	96.9% (inactive)	87.9% (inactive)	85.3% (inactive)	102% (inactive)	96.7% (inactive)	120% (inactive)	98% (inactive)
